# Results taken from PubChem BioAssay AID504843 (Broad Institute, 2011).
# Out of some 1,200 compounds screened, about 360 (30%) were called active. The rule behind the calls is not given here. The list is a sample of the results. Results with a measured potency or affinity are listed apart.
# Assay: bacterial growth inhibition, dose response, counter-screen, BacTiter-Glo luminescence, cherry-picked samples (AID 504843);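 note: 0% = median of sample compound wells and -100% = antibiotic control wells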
# Conditions: BacTiter-Glo ATP luminescence; series mostly up to 15 µM; activity change, negative = inhibition: at the top concentration
row,Structure (SMILES),"activity change, negative = inhibition"
1,CC(C)c1cc(C(N)=O)c(NC(=O)c2cccc(COc3ccc(Cl)cc3)c2)s1,-11% (inactive)
2,CC(=O)N1c2ccc(S(=O)(=O)N3CCC(C(=O)N4CCN(c5ccccc5F)CC4)CC3)cc2CC1C (configuration not stated),9.5% (inactive)
3,O=C(CSc1nc2ccccc2c(=O)[nH]1)N1CCN(c2ccccc2F)CC1,-12.6% (inactive)
4,CC(C)c1ccc(C2C(C#N)=C(N)Oc3c2oc(CO)cc3=O)cc1 (configuration not stated),-2.52% (inactive)
5,COC(=O)COc1ccc(-n2cnnn2)cc1,-3.54% (inactive)
6,Cc1cccc(N(CC(=O)Nc2cccnc2)S(C)(=O)=O)c1,-4.93% (inactive)
7,O=C(Nc1c2c(nn1-c1ccccc1)CS(=O)(=O)C2)c1cccs1,6.9% (inactive)
8,COc1ccc(-c2nc3ccccc3o2)cc1NC(=O)c1ccc(Br)o1,7.17% (inactive)
9,O=C(NNC(=S)Nc1cccc(Cl)c1)c1ccccc1OC(F)F,-4.26% (inactive)
10,CC1CC(OC(=O)C(O)c2ccccc2)CC(C)(C)N1C (configuration not stated),4.13% (inactive)
11,NC(=O)NC(=O)CSc1nc2sc(-c3ccccc3)cc2c(=O)n1-c1ccccc1,12% (inactive)
12,CCOc1ccc(-n2c(SCC(=O)O)nc3sc4c(c3c2=O)CCCC4)cc1,-11.9% (inactive)
13,CCNc1nc(NC(C)(C)C)nc(N(CC)n2cnnc2)n1,-9.55% (inactive)
14,O=C(NCC1CCCO1)C1CCCN(S(=O)(=O)c2ccc(F)cc2)C1 (configuration not stated),1.36% (inactive)
15,CCCCS(=O)(=O)N1CCCC(C(=O)Oc2ccc(Cl)cc2)C1 (configuration not stated),11.8% (inactive)
16,COc1ccccc1C(C[N+](=O)[O-])c1c[nH]c2ccccc12 (configuration not stated),-32.1% (inactive)
17,CCOC(=O)[C@H]1[C@H]2COc3ccc(Cl)cc3[C@@H]2N2C(=O)[C@H](C)NC(=O)[C@@]12C,15.9% (inactive)
18,O=C(c1ccc(-n2cncn2)c([N+](=O)[O-])c1)N1CCN(S(=O)(=O)c2ccc(Br)cc2)CC1,2.46% (inactive)
19,Cc1cc(C(=O)c2ccccc2)c(NC(=O)CCl)s1,6.72% (inactive)
20,CCCC(C(=O)NNC(=O)c1cc(C)oc1C)c1ccccc1 (configuration not stated),15.9% (inactive)
21,O=C(O)c1ccc(/C=C2\SC(=Nc3ccccc3)N(c3ccccc3)C2=O)cc1,-11.6% (inactive)
22,CCC1CCCCN1CCNC(=O)CNS(=O)(=O)c1ccc2nc(C)sc2c1 (configuration not stated),8.77% (inactive)
23,Cc1ccccc1NC(=O)NCCN1C(=O)C2C3C=CC(C3)C2C1=O (configuration not stated),-0.572% (inactive)
24,CCOc1ccc(NC(=O)CN2C(=O)/C(=C3\SC(=S)N(C4CCS(=O)(=O)C4)C3=O)c3ccccc32)cc1 (configuration not stated),12.8% (inactive)
25,COc1ccc(C(=O)Nc2cnn(Cc3ccc(Cl)cc3)c2)cc1OC,5.42% (inactive)
26,COc1cc(C(=O)Oc2cc(C)cc(C)c2)cc(OC)c1OC,10.3% (inactive)

row,Structure (SMILES),"activity change, negative = inhibition"
1,CCOC(=O)CC(NC(=O)c1cccc2c1C(=O)N(Cc1cccnc1)C2)c1ccc(OCC)c(OC)c1 (configuration not stated),13.7% (inactive)
2,CCc1ccc(C(C(=O)NC2CCCC2)N(CCOC)C(=O)CCC(=O)Nc2cc(C)on2)cc1 (configuration not stated),-13.1% (inactive)
3,CCCCCCCCCCCCN1[C@@H](CC(=O)O)c2cc(C(F)(F)F)ccc2S1(=O)=O,1.32% (inactive)
4,Cc1c(OCC(=O)NCCCN2CCOCC2)ccc2c1oc(=O)c1ccccc12,-18.3% (inactive)
5,O=C(NCCCN1CCOCC1)c1cc2cc(Br)ccc2oc1=O,6.15% (inactive)
6,COc1cccc(C2CC(c3cccc(OC)c3)n3nc(N)nc3N2)c1 (configuration not stated),-15% (inactive)
7,Cc1ccc(NC(=O)C(c2ccc(Cl)cc2)N2CCCCC2)cc1 (configuration not stated),0.88% (inactive)
8,CC(=O)c1ccc(NC(=S)NC(C)c2ccc(Cl)cc2Cl)cc1 (configuration not stated),17.5% (inactive)
9,CCc1ncc(C)nc1CC,-1.22% (inactive)
10,CN1CCN(C(=S)c2cn(Cc3ccc(Br)cc3)c3ccccc23)CC1,9.12% (inactive)
11,Cc1nn(-c2ccccc2)c(Cl)c1/C=N/NC(=O)c1ccn[nH]1,-23.5% (inactive)
12,Cc1nn(-c2ccccc2)c(Cl)c1/C=C(\CC(=O)O)c1nc2ccccc2s1,-4.76% (inactive)
13,COc1ccc(C(=O)NCC(=O)N/N=C/C(C)=C/c2ccco2)cc1OC,-5.85% (inactive)
14,N/C(=N\OS(=O)(=O)c1ccccc1)c1cccnc1,0.119% (inactive)
15,CC(Sc1nc2ccccc2c(=O)n1C)C(=O)NC1CCCCC1C (configuration not stated),-0.837% (inactive)
16,O=C(NCc1cccs1)c1cccnc1C(=O)O,12.1% (inactive)
17,CCOCCCNS(=O)(=O)c1ccc(Br)cc1,11.4% (inactive)
18,O=C1OCCN1C(=O)[C@H]1[C@H](c2ccc(Cl)cc2)C(c2ccccc2)=NN1c1ccccc1,2.81% (inactive)
19,COc1ccc(N2CCN(C(=O)C3CCCN(S(=O)(=O)c4cccc5cccnc45)C3)CC2)cc1 (configuration not stated),-8.76% (inactive)
20,O=C(Nc1ccc2c(c1)OCCO2)N1CCN(c2ccc(F)cc2)CC1,6.77% (inactive)
21,COc1ccc(Cn2nnnc2C(c2cc3ccc(OC)cc3[nH]c2=O)N2CCC(C)CC2)cc1 (configuration not stated),-12.1% (inactive)
22,CCS(=O)(=O)c1ccc(NC(=O)c2ccccc2Cl)c(O)c1,-5.15% (inactive)
23,Cc1ccc(S(=O)(=O)N(CC(=O)Nc2ccccc2-c2ccccc2)c2ccc(C)cc2C)cc1,-4.21% (inactive)
24,CCn1c(CCn2c3ccccc3c3ccccc32)n[nH]c1=S,-5.11% (inactive)
25,CC(=O)NC(Cc1ccc(F)c(F)c1)C(=O)NC1CCN(c2c(Cc3ccccc3)c(C)nc3ncnn23)CC1 (configuration not stated),-2.55% (inactive)
26,O=C(Nc1cc(F)ccc1F)C1CCCN(c2ncnc3c2nc2n3CCCCC2)C1 (configuration not stated),-3.11% (inactive)
